# Screening data: PubChem BioAssay, National Center for Advancing Translational Sciences (NCATS)
# Compounds with a hit are over-represented: about 2.1% of the library has one in this group of screens.
# FUS yeast rescue = FUS proteinopathy suppression in yeast; 0.24% of 390,000 active; Potency, µM (series often up to 76.6 µM), hits mostly activators; S. cerevisiae FUS-expressing, growth rescue, OD600, 24 h;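 further: plate controls were DMSO vehicle for no effect and reference control for full effect; nearly all actives have a fitted effect of over 55% in size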
#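 FUS-expressing yeast, raffinose-pregrown, induced in 2% galactose minimal medium at OD 0.005; compounds in a dilution series, 24hr at 30C. Growth restoration read as absorbance at 600 nm. CP55940 positive control, DMSO negative.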
# Abeta yeast res = A-beta toxicity reversal in yeast. yeast expressing A-beta42, growth rescue, OD600, 48 h; response scale: 0% DMSO, 100% iron-clioquinol control. Potency, µM (highest dose often 46.1 µM), most hits filed as activators. 0.063% of 410,000 active; further: nearly all actives have a fitted effect of over 55% in size
#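 Yeast growth medium received pinned compounds, then yeast cells expressing toxic A-beta were added; plates incubated at 30 C for 48 hr. Growth read as absorbance at 600 nm, normalized to DMSO and equimolar FeCl3 plus clioquinol controls.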
# aSyn rescue = alpha-synuclein toxicity inhibition in yeast | Yeast expressing alpha-synuclein, growth rescue, BacTiter-Glo, 24 h | Potency, µM (doses to about 46.1 µM), for the others: at the top dose growth rescue (activation), most hits filed as activators | AID 652106 | 0.14% of 370,000 active; further: % of control where 0% means no effect; nearly all actives have a fitted effect of over 65% in size
#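 Screening used galactose-induced yeast with toxic alpha-synuclein levels, exposed to compound for 24 hr at 30 deg C. Cell growth, read with BacTiter-Glo luminescence, gave the measured signal.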
# TDP43 rescue = inhibitors of TDP-43 toxicity in yeast | TDP-43 expressing yeast growth rescue, BacTiter-Glo, 24 h | Potency, µM (highest dose often 46.1 µM), without a hit: at the top dose growth rescue (activation), actives largely listed as activators | 1.8% of 410,000 active | AID 652104; further: % of control where 0% means no effect; nearly all actives have a fitted effect of over 50% in size
#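 Growth rescue of TDP-43-toxic yeast measured as ATP luminescence (BacTiter-Glo). Cells grown to mid-log in raffinose, induced in galactose at OD600=0.02, exposed to compound 24 hr at 30 deg C.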
# The depositor's hits bear a star; i = inactive; ? = inconclusive; nt = no result given. The call rests on the fitted dose curve; in most records, active means well fitted curve in the direction sought with a large enough effect; inconclusive means small, poorly fitted or top-dose-only effect, or another doubt; inactive means no such curve, though single readings can be large; an effect the other way counts as inactive or inconclusive. Potency means the concentration at half of the fitted maximal effect.
SMILES,FUS yeast rescue,Abeta yeast res,aSyn rescue,TDP43 rescue
COc1cc(-c2coc3c(C(=O)NC4CCCCC4)cccc23)ccc1O,?,i,-15%,35µM*
Cc1ncoc1C(=O)N1CCCC(C(=O)c2ccc(-c3ccccc3)c(F)c2)C1 (stereo not given),?,i,-40%,22µM*
COc1cc(NC(=O)CCc2c(C)nc3nc(-c4cc(OC)cc(OC)c4)nn3c2C)cc(OC)c1,i,i,nt,-31%
CCCOc1ccc(C(=O)c2nc3c(n2O)CCCC3)cc1,i,i,nt,13µM*
O=C(C1CC1)N1CCN(c2nc3c(Cl)cccc3s2)CC1,i,i,nt,?
Oc1ccccc1C1C=C(c2ccc3c(c2)OCO3)NC(c2ccc(Br)cc2)N1 (stereo not given),nt,nt,2%,nt
O=C(C1CCCN(c2ncnc3c2nc2n3CCCCC2)C1)N1CCN(c2ccccc2F)CC1 (stereo not given),i,i,-9%,11µM*
OC(c1cccc(Cl)c1)c1nc(-c2cccc3cccnc23)cs1 (stereo not given),i,?,18µM*,?
CC(C)C[C@H](N)c1nnc(SCC(=O)Nc2ccc(Br)cc2)o1,i,i,0%,-18%
COc1ccc(CN(Cc2ccccc2)C(=O)c2ccncc2)cc1COc1ccc(NC(C)=O)cc1,nt,nt,7%,nt
NC(=O)[C@H](Cc1cc2ccccc2s1)NC(=O)[C@@H]1CC2(CC(c3cccc(NC(=O)[C@@H]4CCC(=O)N4)c3)=NO2)CN1C(=O)/C=C/c1c(F)cccc1Cl (stereo not given in full),?,i,-8%,10%
COc1cc(-c2nnc(-c3ccccc3)o2)cc(OC)c1OC,i,i,-11%,18%
c1cc(SC2CCCCC2)cc(-c2nc3cnccn3c2NC2CCCCC2)c1,i,i,-30%,22µM*
O=C(Nc1ccccc1)OCCCc1ccccc1,i,i,1%,?
O=C(O)c1ccc(Nc2nc(-c3ccccc3)nc3ccccc23)cc1,i,i,-18%,22µM*
C=CCn1c(C)cc(C(=O)COc2ncnc3sccc23)c1C,?,i,5%,-37%
CCc1ccc(-c2ccc3nnc(SC)n3n2)cc1,i,nt,0%,16µM*
O=C(c1cccc(F)c1F)N1CCCC(c2nc(-c3cccs3)no2)C1 (stereo not given),i,nt,nt,nt
O=C(CSc1nc2ccccc2o1)NCc1ccc2c(c1)OCO2,i,i,0%,14µM*
COc1ccccc1OCC(=O)Nc1ccccc1C(=O)NCc1ccco1,i,i,1%,3%
O=C1NN=C(c2ccc(Cl)cc2)CC1c1cccc(Br)c1 (stereo not given),i,i,?,13µM*
COc1cccc(CNC(=O)c2cc3c(c(-c4cccc(-c5cccc(C#N)c5)c4)n2)[C@H](CCO)N(S(=O)C(C)(C)C)C3)c1 (stereo not given in full),22µM*,i,-4%,?
COP(=O)(O)[C@@H](CC(C)C)NC(=O)OCc1ccccc1,i,nt,nt,nt
O=C(CCCCl)NC(=S)Nc1cc(C(F)(F)F)ccc1N1CCOCC1,i,?,0%,13µM*
CC(C)OC(=O)C(C(=O)C(F)(F)F)c1cc(NS(=O)(=O)c2ccc3ccccc3c2)c2ccccc2c1O (stereo not given),10µM*,i,-34%,-64%
SMILES,FUS yeast rescue,Abeta yeast res,aSyn rescue,TDP43 rescue
C=CCN1[C@@H](CC(C)C)COc2cc(F)ccc2S1(=O)=O,i,nt,nt,nt
Cc1ccccc1C1C(C#N)=C2N=C(N)c3ccccc3N2C2=C1C(=O)CCC2 (stereo not given),i,i,-3%,-4%
O=S1(=O)CC2c3ccccc3CN2CN1Cc1ccccc1 (stereo not given),i,nt,nt,nt
CCOc1ccc(-c2nnc(-c3ccncc3)o2)cc1,i,i,-4%,?
COc1ccc(-c2csc3ncnc(N4CCN(c5ccccc5O)CC4)c23)cc1,i,i,?,18µM*
CSC1=NCCN1C(=O)Cc1ccc(-c2ccccc2)cc1,?,i,?,?
S=C(Cc1ccccc1)Nc1ccccc1,nt,i,2%,8.9µM*
COc1cc2c(cc1OC)C(COc1ccc(F)cc1)N(C(=O)Cc1ccc(F)cc1)CC2 (stereo not given),i,i,nt,nt
Nc1nc(-c2cc(Cl)cc(Cl)c2OC(F)F)cs1,i,i,2%,16µM*
COc1ccc2c(c1)CCCN2C(=O)C1CCCN(S(=O)(=O)c2ccc(C(C)(C)C)cc2)C1 (stereo not given),i,nt,nt,nt
